KinaseGlo FLuc – blocks Kinase-Glo luciferase, a counter-screen artifact; Kinase-Glo luciferase, ATP luminescence, 8 min; Potency, µM (top dose mostly 38.3 µM), inactives show top-dose activity change, negative = inhibition, hits mostly inhibitors; actives 0.28% (n = 200,000); also: % is scaled to controls: 0 for no effect and ±100 for the full control effect; nearly all actives have a fitted effect of over 60% in size
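Substrate mix (final 50 mM imidazole pH 7.2, 50 mM KCl, 7 mM MgCl2, 10 uM ATP, 0.01% Tween 20, 0.05% BSA) plus pin-tool compound, then Kinase-Glo detection mix; 8 min ambient, luminescence read.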
Rab9 promoter act – Rab9 promoter activation. Huh7 Rab9 promoter-luciferase reporter, luminescence, 24 h. AID 485297. actives 2.8% (n = 320,000). Potency, µM (titrated, usually from 9.22 µM), without a hit: at the top dose activation, negative = inhibition, hits mostly activators; also: % of control where 0% means no effect; nearly all actives have a fitted effect of over 60% in size
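Huh7 reporter line, Rab9 promoter upstream of luciferase. Compound exposure 24 h at 37 °C in reduced-serum medium with 10% FBS. Read-out: luminescence.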
FLuc modulator – firefly luciferase modulation, counter-screen for miR-21 project | P08659 | purified FLuc, Km substrates, luminescence inhibition | Potency, µM (series often up to 57.5 µM), inactives show top-dose activity change, negative = inhibition, actives largely listed as inhibitors | actives 6.9% (n = 360,000);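 also: plate controls were vehicle for no effect and reference inhibitor for full effect; nearly all actives have a fitted effect of over 55% in size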
Target sequence (P08659 whole entry, looked up): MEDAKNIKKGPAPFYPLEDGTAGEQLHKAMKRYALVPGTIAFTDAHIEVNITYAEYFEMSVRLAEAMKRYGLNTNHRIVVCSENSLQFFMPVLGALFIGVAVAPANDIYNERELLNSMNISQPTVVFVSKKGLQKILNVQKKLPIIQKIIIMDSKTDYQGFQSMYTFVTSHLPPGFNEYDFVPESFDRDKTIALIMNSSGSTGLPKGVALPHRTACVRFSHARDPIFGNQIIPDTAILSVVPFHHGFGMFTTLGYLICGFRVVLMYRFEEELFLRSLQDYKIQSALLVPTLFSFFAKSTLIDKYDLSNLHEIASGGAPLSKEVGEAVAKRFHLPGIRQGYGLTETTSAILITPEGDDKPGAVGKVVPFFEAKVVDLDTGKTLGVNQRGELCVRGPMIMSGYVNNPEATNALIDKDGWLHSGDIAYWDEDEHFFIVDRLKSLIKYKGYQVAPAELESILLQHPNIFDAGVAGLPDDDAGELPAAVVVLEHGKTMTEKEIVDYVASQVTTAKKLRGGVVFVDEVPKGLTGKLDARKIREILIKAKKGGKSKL
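Biochemical qHTS of compounds, final roughly 60 µM downward over six points, against 10 nM purified firefly luciferase using Km concentrations of substrates (10 uM D-luciferin, 10 uM ATP) in Tris acetate pH 7.5 buffer; luminescence output.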
SMN2 splice enh – enhancers of SMN2 splice variant expression; HEK293 SMN2-luciferase splicing reporter, luminescence, 30-36 h; Potency, µM (doses to about 46.1 µM), without a hit: at the top dose activity change, positive = activation, usual class: activators; actives 2.8% (n = 210,000); AID 1458; also: % of control where 0% means no effect; nearly all actives have a fitted effect of over 55% in size
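HEK293 cells carry an SMN2 […]–luciferase reporter in which exon 7 inclusion puts luciferase in frame. Cells were plated 10-12 h before compound addition, then incubated 30-36 h at 37C. ONE-Glo luminescence was read; sodium butyrate at 4.5 mM final served as control.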
ELG1 genotox – inducers of genotoxicity in HEK293T ELG1-luciferase cells | Potency, µM (titrated, usually from 46 µM), without a hit: top-dose activity change, positive = activation, actives largely listed as activators | actives 1.3% (n = 330,000) | HEK293T ELG1-luciferase reporter, luminescence, 16 h; also: % of control where 0% means no effect; nearly all actives have a fitted effect of over 60% in size
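Cells (2,000/well) expressing the ELG1-luciferase fusion are dosed by pin tool and kept 16 hr at 37 °C, 5% CO2. Signal comes from ONE-Glo luciferase reagent after 30 min at room temperature.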
NPC1 promoter act – activates the NPC1 promoter; Huh7 NPC1 promoter luciferase reporter, 24 h; Potency, µM (series often up to 9.22 µM), for the others: top-dose activation, usual class: activators; actives 2.4% (n = 320,000); also: % of control where 0% means no effect; nearly all actives have a fitted effect of over 60% in size
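Luciferase expression driven by the NPC1 promoter was measured in stably transfected Huh7 cells after a 24 h compound incubation, using a luciferase reagent and a luminescence read.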
An asterisk follows results filed as active; ? = inconclusive; . = no result given; [ ] = remark or other dose. A selection: hits, their analogues and other compounds. The true share with any hit is near 7.5%. Calls follow the shape of the dose curve; as a rule, active = well fitted curve in the direction sought with a large enough effect; inconclusive = small, poorly fitted or top-dose-only effect, or another doubt; inactive = no such curve, though single readings can be large; an effect the other way counts as inactive or inconclusive. Potency is read from the fitted curve at half-maximal effect.

SMILES	KinaseGlo FLuc	Rab9 promoter act	FLuc modulator	SMN2 splice enh	ELG1 genotox	NPC1 promoter act
O=C(c1ccc2c3n(nc2c1)-c1ccccc1CO3)N1CCCCC1	.	0.89µM*	3.4µM*	.	?	0.79µM*
COCCNC(=O)Cn1cc(/C=N/NC(=O)c2ccc(Oc3ccc(O)cc3)cc2)c2ccccc21	1%	-2%	11µM*	-7%	-7%	0%
CC(C)c1ccc(NC(=O)COC(=O)c2cc(=O)[nH]c3ccccc23)cc1	.	1%	0%	.	3%	2%
O=C(CCOc1ccccc1)Nc1ccccc1[N+](=O)[O-]	1%	15%	-11%	19%	13%	12%
O=C(COc1ccc(Cl)cc1)NN=C1CCCCCCC1	.	6%	0%	.	1%	-2%
O=C(CNC(=O)c1ccc(F)cc1)c1ccc(Cl)cc1	.	1.6µM*	9.5µM*	.	?	4µM*
CC1Sc2ccc(C(=O)O)cc2NC1=O (centres undefined)	25%	-3%	1%	-25%	0%	-1%
c1ccc(-c2csc(-n3cccn3)n2)cc1	-4%	23%	27µM*	1%	2%	19%
O=C(CSc1nnc2scc(-c3ccccc3)n12)Nc1ccc2c(c1)OCCO2	-2%	-2%	2%	?	0%	1%
COCC(=O)N1CCc2nc(COc3ccccc3)c3c(c2C1)CO[C@@H](C)C3	-5%[7.66 µM]	.	.	4%[9.22 µM]	.	.
CCc1ccc(OCC(=O)NCc2ccco2)c(Br)c1	0%	?	9.5µM*	3%	?	?
Oc1ccccc1-c1nnc(COc2ccc(Cl)cc2Cl)o1	-3%	19%	?	?	13µM*	-1%
Cc1nc2ccccc2n1CCCOc1ccccc1	-1%	17%	11µM*	-26%	14%	12%
COCCCNC(=O)C[C@H]1C[C@H](C(=O)N(C(C)C)C(C)C)[C@@]2(C)c3[nH]c4cc(-c5ccco5)ccc4c3CCN2C1=O	.	.	.	.	-5%	.
COC(=O)c1ccc(NC(=O)c2ccccc2N(C)S(C)(=O)=O)cc1	-2%	-5%	0%	21%	0%	1%
Cc1ccc(NS(=O)(=O)c2c(C(=O)N3CCCCCC3)c(C)n(C)c2C)c(C)c1	.	-2%	1%	.	0%	18%
CS(=O)(=O)N(CC(=O)N1CCC(C(N)=O)CC1)Cc1ccc(Cl)c(Cl)c1	.	-9%	1%	.	1%	1%
CCOC(=O)C1CCCN(C(=O)c2cc(S(=O)(=O)N3CCCCC3)c[nH]2)C1 (centres undefined)	.	0%	5%	.	2%	-1%
CCC(=O)O	4%[39.9 µM]	.	.	.	.	.
CCn1c(Cc2ccc(OC)cc2)nc2ccccc21	.	-1%	4%	.	-7%	1%
C=CCC(=O)N1CCCC(CNC(=O)c2ccc(-c3ccccc3)cc2)C1 (centres undefined)	-1%	-3%	24µM*	.	0%	-2%
COc1cc(C(=O)NCc2ccc(OCCN(C)C)cc2)cc(OC)c1OC	-4%	-1%	4%	?	23µM*	-4%
Cc1cccc(-c2cc3nc4c(c(NCc5ccco5)n3n2)CCCC4)c1	-3%	3.2µM*	11µM*	24%	8%	?
COc1ccc(OC)c(NC(=O)c2ccc(CSc3nnc(C)s3)cc2)c1	-1%	-1%	?	-11%	-4%	-2%
Clc1ccc2nc(N3CCN(c4ccccc4)CC3)sc2c1	-2%	0.89µM*	0.6µM*	3.2µM*	?	1.4µM*
Cc1sc(N/N=C/c2ccco2)nc1-c1ccccc1	-1%	30%	9.5µM*	-30%	?	16%
COc1ccc(-c2nc(C#N)c(N3CCC(C)CC3)o2)cc1	.	-9%	?	.	-5%	-4%
Cc1ccc(-c2nn[nH]n2)cc1Cl	.	-5%	17µM*	.	2%	1%
Cc1ccc(S(=O)(=O)Oc2ccc(C)cc2/C=N/N=C2\NC(=O)C(C)S2)cc1 (centres undefined)	-1%	?	9.5µM*	-8%	?	11%
Cc1ccc(C(=O)Nc2nc(-c3ccccn3)cs2)s1	.	-2%	6.7µM*	.	15µM*	28%
